# Source: PubChem BioAssay (Broad Institute)
# FadD28 binding: inhibitors of FadD28 bisubstrate probe binding, primary screen, biochemical, fluorescence polarization, single point. Mycobacterium tuberculosis FadD28 fatty-acid-AMP ligase. inhibition, % at 12.5 µM. 0.22% of 360,000 active. AID 588549, 2011; in the data active = inhibition above about 8.5%, passing the limit was not always enough; inconclusive = no clear call, values can overlap the other calls
# TcdB GH inh: TcdB glycohydrolase inhibitors, primary screen, biochemical, single point, plate reader; Toxin B (Clostridioides difficile), P18177; 0.24% of 350,000 active; inhibition, % at 9.99 µM; AID 652162, 2013; TcdB glycohydrolase enzymatic assay; in the data active = inhibition above about 10%
# Target sequence (P18177 whole entry, looked up): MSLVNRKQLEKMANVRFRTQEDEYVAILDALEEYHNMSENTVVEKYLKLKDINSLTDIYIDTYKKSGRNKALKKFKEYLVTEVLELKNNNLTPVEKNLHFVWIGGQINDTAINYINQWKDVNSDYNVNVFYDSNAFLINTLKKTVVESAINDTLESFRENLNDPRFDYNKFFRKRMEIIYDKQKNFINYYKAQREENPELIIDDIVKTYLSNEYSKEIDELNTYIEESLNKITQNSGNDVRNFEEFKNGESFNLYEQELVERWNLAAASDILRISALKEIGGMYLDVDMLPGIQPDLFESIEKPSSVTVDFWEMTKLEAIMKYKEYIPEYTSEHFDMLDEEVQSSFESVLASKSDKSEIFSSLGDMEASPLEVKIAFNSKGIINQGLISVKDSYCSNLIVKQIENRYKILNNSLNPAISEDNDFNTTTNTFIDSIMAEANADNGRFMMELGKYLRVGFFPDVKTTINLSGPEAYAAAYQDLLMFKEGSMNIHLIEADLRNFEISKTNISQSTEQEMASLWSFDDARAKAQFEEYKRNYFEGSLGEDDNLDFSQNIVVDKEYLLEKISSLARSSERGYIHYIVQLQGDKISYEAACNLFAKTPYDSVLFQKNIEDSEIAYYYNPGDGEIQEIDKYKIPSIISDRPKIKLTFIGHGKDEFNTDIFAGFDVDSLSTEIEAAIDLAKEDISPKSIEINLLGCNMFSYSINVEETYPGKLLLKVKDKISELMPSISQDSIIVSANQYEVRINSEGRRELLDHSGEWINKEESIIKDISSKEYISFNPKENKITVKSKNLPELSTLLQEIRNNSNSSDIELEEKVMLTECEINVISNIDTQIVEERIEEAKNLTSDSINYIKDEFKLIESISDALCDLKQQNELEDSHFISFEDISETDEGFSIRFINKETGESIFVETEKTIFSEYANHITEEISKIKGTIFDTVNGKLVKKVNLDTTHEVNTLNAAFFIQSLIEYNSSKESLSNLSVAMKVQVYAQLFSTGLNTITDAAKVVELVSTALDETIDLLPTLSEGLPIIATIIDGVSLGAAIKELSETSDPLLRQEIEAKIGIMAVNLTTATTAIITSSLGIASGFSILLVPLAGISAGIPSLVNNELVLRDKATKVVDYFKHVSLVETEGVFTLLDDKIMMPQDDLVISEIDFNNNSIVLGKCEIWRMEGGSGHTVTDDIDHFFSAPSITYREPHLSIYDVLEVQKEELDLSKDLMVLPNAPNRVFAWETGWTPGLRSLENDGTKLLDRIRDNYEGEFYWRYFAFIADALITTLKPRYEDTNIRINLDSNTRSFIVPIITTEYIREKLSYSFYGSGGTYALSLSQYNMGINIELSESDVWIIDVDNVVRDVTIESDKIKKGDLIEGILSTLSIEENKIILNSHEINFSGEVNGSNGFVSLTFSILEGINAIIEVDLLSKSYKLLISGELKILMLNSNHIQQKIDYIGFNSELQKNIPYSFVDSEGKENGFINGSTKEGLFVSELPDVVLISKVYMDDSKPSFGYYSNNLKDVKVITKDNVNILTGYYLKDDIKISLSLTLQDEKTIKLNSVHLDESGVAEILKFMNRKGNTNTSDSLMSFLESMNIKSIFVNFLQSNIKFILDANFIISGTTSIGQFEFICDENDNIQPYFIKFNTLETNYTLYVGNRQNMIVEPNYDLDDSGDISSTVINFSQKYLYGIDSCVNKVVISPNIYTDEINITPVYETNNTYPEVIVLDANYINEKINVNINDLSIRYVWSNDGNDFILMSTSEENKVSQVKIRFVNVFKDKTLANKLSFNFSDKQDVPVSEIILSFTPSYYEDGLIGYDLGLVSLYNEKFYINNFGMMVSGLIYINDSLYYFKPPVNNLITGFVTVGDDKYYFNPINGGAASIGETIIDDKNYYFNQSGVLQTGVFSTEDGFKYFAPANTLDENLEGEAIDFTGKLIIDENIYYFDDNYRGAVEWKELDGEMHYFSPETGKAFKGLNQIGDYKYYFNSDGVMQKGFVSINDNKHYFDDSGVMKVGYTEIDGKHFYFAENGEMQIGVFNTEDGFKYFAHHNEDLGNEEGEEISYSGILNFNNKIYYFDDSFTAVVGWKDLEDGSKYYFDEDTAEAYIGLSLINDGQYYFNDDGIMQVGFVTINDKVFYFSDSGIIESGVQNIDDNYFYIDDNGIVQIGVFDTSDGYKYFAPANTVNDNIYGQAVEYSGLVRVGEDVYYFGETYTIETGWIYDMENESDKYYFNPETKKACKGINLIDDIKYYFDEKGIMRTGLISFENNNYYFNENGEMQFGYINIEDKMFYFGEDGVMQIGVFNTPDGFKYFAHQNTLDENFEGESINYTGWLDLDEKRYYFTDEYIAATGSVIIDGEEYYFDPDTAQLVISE
# PrP UTR inh: inhibition of PrP 5' UTR reporter expression; cell-based PrP 5' UTR mRNA reporter, plate reader; inhibition, % (test concentration not listed); 0.35% of 340,000 active; AID 488862, 2010; in the data active = inhibition above about 52%; note: 0 = median of the neutral control wells
# BioA inh: M. tuberculosis BioA enzyme inhibitors, primary screen, biochemical, plate reader, single point, HTS | 7,8-diaminopelargonic acid synthase BioA (Mycobacterium tuberculosis) | purified M. tuberculosis BioA enzyme | inhibition, % at 9.99 µM | 0.096% of 360,000 active | AID 602481, 2012; in the data active = inhibition above about 40%; inconclusive = no clear call, values can overlap the other calls
# PfHsp40 rescue: rescue of yeast from PfHsp40 toxicity, primary screen, S. cerevisiae, ATP luminescence | S. cerevisiae expressing PfHsp40, growth rescue | growth rescue, % at 12.5 µM | 0.68% of 340,000 active; in the data active = growth rescue above about 28%, passing the limit was not always enough; inconclusive = no clear call, values can overlap the other calls;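 note: yeast W303a lacking pdr1 and pdr3 grown in galactose medium; growth measured after three days at 30 °C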
# PrP UTR cherry: prion 5' UTR mRNA inhibition, cherry-pick retest; inhibition, % at 2.5 µM; 48% of 1,100 active; cell-based prion protein 5' UTR reporter, plate reader; shares compounds with PrP UTR inh; in the data active = inhibition above about 54%; inconclusive = no clear call, values can overlap the other calls
# * = called active by the depositor; ? = inconclusive; / = no result shown. Shown are actives, neighbours in structure and some others; about 1.1% of the full set was active somewhere.
SMILES,FadD28 binding,TcdB GH inh,PrP UTR inh,BioA inh,PfHsp40 rescue,PrP UTR cherry
Nc1ccc(Sc2ccc([N+](=O)[O-])cc2)cc1,0,4,-13,/,9,/
Cc1ccc(Sc2c(CO)c(-c3ccccc3)nn2C)cc1,-3,1,73*,/,2,84*
Cc1ccc(C(C)NC(=S)NC2CCCCC2)cc1C (centres undefined),-1,-1,-4,-1,-1,/
CC(C)(C)C1C/C(=C/c2ccccn2)C(=O)/C(=C/c2ccccn2)C1 (centres undefined),-4,/,92*,-1,-2,97*
Cc1c(C(c2ccc(O)cc2)c2c(O)c3ccccc3oc2=O)c(=O)n(-c2ccccc2)n1C (centres undefined),-3,-2,-17,/,1,/
O=C(Nc1ccccc1)N1CCCCN2[C@H](C1)[C@@H](c1ccc(C#CC3CC3)cc1)[C@@H]2CO,/,0,/,-4,/,/
COc1ccc(NC(=S)Nc2cc(C)[nH]n2)cc1Cl,-8,1,-15,/,0,/
O=C(O)CCCc1ccc2c(c1)CCc1ccccc1-2,-4,1,65*,0,185*,75*
Cc1csc(NC(=O)c2ccc(N3CCCC3=O)cc2)n1,-2,1,56*,/,-3,?
COCCn1c(C)cc(C2=NNC(=Nc3ccccc3F)SC2)c1C,-3,/,67*,-1,0,?
CS(=O)(=O)Nc1ccccc1C(=O)NCC1(N2CCCCC2)CCCCC1,-1,1,67*,/,0,-4
CCCOc1ccccc1C1CC(=O)Nc2cc3c(cc21)OCCO3 (centres undefined),-1,/,70*,-3,0,80*
O=C(NC(=S)Nn1cnnc1)c1ccccc1Cl,0,2,78*,/,-1,-6
COCC(=O)Nc1ccc2c(c1)C(=O)N(C)C[C@@H](OC)[C@@H](C)CN(C(=O)Cc1ccccn1)[C@H](C)CO2,/,0,/,1,/,/
Cc1nn(-c2ccccc2)c(Cl)c1C(=O)NCCCCNC(=O)c1c(C)nn(-c2ccccc2)c1Cl,-2,/,74*,0,2,6
O=C(c1cccnc1)N1CC2(C1)[C@@H](c1ccccc1)[C@@H](CO)N2C(=O)C1CCC1,/,-3,/,/,/,/
COC(=O)C[C@H]1C[C@@H]2c3cc(NS(=O)(=O)c4cccc(OC)c4)ccc3O[C@@H]2[C@H](CO)O1,/,-1,/,-2,/,/
C[C@@H]1CCCCO[C@H](CN(C)S(=O)(=O)c2ccc(F)cc2)[C@@H](C)CN([C@H](C)CO)C(=O)c2cc(NC(=O)NC3CCCCC3)ccc2O1,/,0,/,0,/,/
COc1ccccc1/C=C1\SC(=S)N(CCC(=O)Nc2ccc(C(=O)O)c(O)c2)C1=O,-6,1,-4,/,6,/
CC=Cc1ccc2n(c1=O)C[C@@H]1[C@@H](CO)[C@H](C(=O)NCCc3ccncc3)N[C@H]21 (mixture of isomers),/,0,/,1,/,/
CCNC(=O)[C@@H]1[C@@H](CO)[C@@H]2Cn3c(ccc(-c4ccccc4F)c3=O)[C@H]1N2Cc1cccnc1,/,1,/,0,/,/
CC(C)c1nnc(NC(=O)CSc2nnc(NC(=O)c3c(F)cccc3F)s2)s1,-3,0,79*,0,0,-2
O=C1CCCCCN1C(=O)c1ccccc1,-2,-1,-19,/,-1,/
CN(C)C(=O)c1cccc(-c2ccccc2[C@H]2[C@@H](C#N)N(C(=O)C3CCCC3)[C@@H]2CO)c1,/,0,/,/,/,/
c1ccc2ncccc2c1,1,/,63*,-1,1,6
SMILES,FadD28 binding,TcdB GH inh,PrP UTR inh,BioA inh,PfHsp40 rescue,PrP UTR cherry
Cc1noc(C)c1NC(=O)N(C)C[C@H]1OCCCC[C@@H](C)Oc2ccc(NC(=O)Nc3ccc(C(F)(F)F)cc3)cc2C(=O)N([C@@H](C)CO)C[C@H]1C,/,-1,/,-1,/,/
CC(=O)n1cc(-c2ccncc2)c2ccccc21,-5,0,55*,0,-1,-3
CNC(=O)COC(=O)/C=C/c1cccc(F)c1,-2,2,58*,0,2,-10
CC(=O)OCC12CC(OC(=O)CC(C)C)C(C)=CC1OC1C(O)C(OC(C)=O)C2(C)C12CO2 (centres undefined),-1,1,91*,/,/,93*
Cc1cc(C)cc(N(CC(=O)N2CCn3c2nc2ccccc23)S(=O)(=O)c2c(C)noc2C)c1,0,-5,67*,-3,0,-3
CC(=O)Nc1ccc(SCC(=O)c2cc(C)n(-c3ccccc3F)c2C)cc1,-6,/,68*,3,0,21
CN(C(=O)CSc1nc(-c2ccccc2)cs1)C1CCS(=O)(=O)C1 (centres undefined),1,1,85*,-1,0,-30
O=C(Nc1ccc(OCc2ccccc2Cl)cc1)c1cccnc1,0,1,66*,26,4,71*
COc1cc(C2c3[nH]c4ccccc4c3CC3COC(=O)N32)cc(OC)c1O (centres undefined),0,-18,59*,/,-1,90*
O=C(NC(=S)NNC(=O)c1ccccc1O)c1ccccc1,-3,2,-20,-2,0,/
COc1ccc(NC(=O)COC(=O)Cc2c[nH]c3ccccc23)cc1OC,-3,2,68*,/,1,-24
CCCN(C)C[C@H]1Oc2cc(C#CCOC)ccc2S(=O)(=O)N([C@H](C)CO)C[C@H]1C,/,-2,/,-1,/,/
Cc1noc(C)c1NC(=O)N[C@H]1CC[C@H](CCNC(=O)C2CCC2)O[C@@H]1CO,/,-7,/,-2,/,/
Nc1nc(F)nc2c1ncn2[C@@H]1O[C@H](CO)[C@@H](O)[C@H]1O,0,1,94*,-1,-3,94*
Cc1ccc(S(=O)(=O)CC(=O)Nc2ccc(S(=O)(=O)Nc3ccccn3)cc2)cc1,-1,1,80*,/,0,-20
CCCNC(=O)C[C@@H]1CC[C@@H]2[C@H](COc3ccc(NC(=O)NCCC)cc3C(=O)N2C)O1,/,-1,/,/,/,/
CC(=O)Nc1ccc(SCC(=O)c2cc(C)n(Cc3cccs3)c2C)cc1,0,/,61*,0,-2,36
CN=C(Nc1ccc(C)c(C)c1)SC1CC(=O)N(c2ccc(OC)cc2)C1=O (centres undefined),0,0,-9,/,3,/
CC1CCc2c(sc(NC(=O)CSc3ncn[nH]3)c2C#N)C1 (centres undefined),-5,1,70*,1,1,79*
O=C(c1ccc(Cl)cc1)N1CCCCC(Sc2nnc(-c3ccc4c(c3)OCO4)o2)C1=O (centres undefined),-2,/,74*,-3,1,78*
CN1C(=O)c2cc(NC(=O)C3CCCC3)ccc2OC[C@H]2O[C@H](CC(=O)NCCc3ccncc3)CC[C@@H]21,/,0,/,/,/,/
Nc1nnc(CC(=O)N/N=C/c2cccc([N+](=O)[O-])c2)s1,-2,/,-2,0,0,/
